# Experimental data as given in the supplement of paper PMC10105736.
# Unmarked numbers belong to inactive results.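 How the source made its calls: active = MAPPIT score above the 99th percentile of random reference set scores in the same batch; inactive = at or below it.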
# B1: noc (protein)
# chain: MVVLEGGGGVVTIGNNQYLQPDYLAPLPTTMDAKKSPLALLAQTCSQIGADSSAVKPLLAMDKNKTKPGACSSSSNSSSSSGSAEISAAKSPSGQAKSPKSSTPISSTATSASLSNTSTGEIKLAFKPYETNVLSHQNQNSFKSSSSLDAEPTRPSSKNSSSAQERVPSRSKSNATPTDGGKAEISAHDSSSSRKTVSPSGSSQRGASPIVRSGMEVLNNANGTAQHPKEMSSMAAAAAAAAAAYKAAGPYGLNPLSALCCPPGMEQHANPAFRPPFAGGFSHHHAAMLAVAANGGYPGGAPGGGPAGQPNPYISYQRIKTPAGGEAIVPVCKDPYCQGCPYSAHTQQMLMGAPCPAGCTQCEHQKYGLAMASAAGLPPAHPYSQAAAAAAANAAAARSAPYVCSWVVGDAYCGKRFQTSDELFSHLRTHTGNLSDPAAAAAALAQSQAQSLLGTLFPPSALRAGYPTPPLSPMSAAAAAARYHPYAKPPPGALAGGPSPFGAAGAFNPAAAAAAAALGPYYSPYAMYGQRMGAAHQ
# B2: Pgam5 (protein)
# chain: MRKLTSFVCGTGAGLAAYYLQRLRDPQTVVQNSWTHSDKPVDPWALWDTNWDCREPRALVRPLRNSQPEEENRYNAELEKAKAKKARHIILVRHGEYLDVGDSDDTHHLTERGRKQAEFTGKRLCELGIKWDKVVASTMVRAQETSDIILKQIDFEKEKVVNCAFLREGAPIPPQPPVGHWKPEASQFLRDGSRIEAGFRRYFHRAYPDQEKESYTLIVGHGNVIRYFVCRALQFPAEGWLRININHASITWLTISPSGNVSIKYLGDSGFMPAELLTNRIPRDVKNVV
# B3: CG30031 (protein)
# chain: MLKFVILLSAVACALGGTVPEGLLPQLDGRIVGGSATTISSFPWQISLQRSGSHSCGGSIYSSNVIVTAAHCLQSVSASVLQIRAGSSYWSSGGVTFSVSSFKNHEGYNANTMVNDIAIIKINGALTFSSTIKAIGLASSNPANGAAASVSGWGTLSYGSSSIPSQLQYVNVNIVSQSQCASSTYGYGSQIRSTMICAAASGKDACQGDSGGPLVSGGVLVGVVSWGYGCAYSNYPGVYADVAALRSWVISNA
# B4: Calr (protein)
# chain: MMWCKTVIVLLATVGFISAEVYLKENFDNENWEDTWIYSKHPGKEFGKFVLTPGTFYNDAEADKGIQTSQDARFYAASRKFDGFSNEDKPLVVQFSVKHEQNIDCGGGYVKLFDCSLDQTDMHGESPYEIMFGPDICGPGTKKVHVIFSYKGKNHLISKDIRCKDDVYTHFYTLIVRPDNTYEVLIDNEKVESGNLEDDWDFLAPKKIKDPTATKPEDWDDRATIPDPDDKKPEDWDKPEHIPDPDATKPEDWDDEMDGEWEPPMIDNPEFKGEWQPKQLDNPNYKGAWEHPEIANPEYVPDDKLYLRKEICTLGFDLWQVKSGTIFDNVLITDDVELAAKAAAEVKNTQAGEKKMKEAQDEVQRKKDEEEAKKASDKDDEDEDDDDEEKDDESKQDKDQSEHDEL
# B5: Drs (protein)
# chain: MMQIKYLFALFAVLMLVVLGANEADADCLSGRYKGPCAVWDNETCRRVCKEEGRSSGHCSPSLKCWCEGC
# B6: Hsp67Bc (protein)
# chain: MPDIPFVLNLDSPDSMYYGHDMFPNRMYRRLHSRQHHDLDLHTLGLIARMGAHAHHLVANKRNGELAALSRGGASNKQGNFEVHLDVGLFQPGELTVKLVNECIVVEGKHEEREDDHGHVSRHFVRRYPLPKEFDSDAIVSTLSEDGVLNITVPPLVSKEELKERIIPIKHVGPSDLFQNGNGHKEAGPAASASEPEAK
# B7: Syx4 (protein)
# chain: MGKDRLPELLQRSLSTNSSNSSSNGSLLLNVYSGTTEFIIGNTGGNNNSYSVVSQNSHSCSNNNSSTEPKDRSSSKMTQYGSNVDDILNPYTEIRQQLAQIAANLETMNRMAQTVNLRTFNENEMDELHNKNLRLGNQLMTRFNDFKANLPAENDYSLEARMKRTLFYGLHQTFINLWHKNELFLQNYETKVKKNLRLHTKIINSEASEQEIELLIENKTTKLFVDNFLQETEKERQTLREMMDRFNELRRLEKSIEEVHALFMRIQTLVMEQSEVIQRVEFHAQQATLHVDKGADELDQAEQHQKKARKKKIMLIVILAAVLLVLLLVGIYL
# B8: rux (protein)
# chain: MSAPEEHKETPLEVIHEFINGVDDGTIRRDLGEDCILSFYSRNVRGAKAITGFLRNQLTMRYKHEGFEEAAQIEWGDELLLKARFGRSFDSERRRIYEEKERTGTTLHVRPESDDEEVNEKFSSTLITPPRPSSYNLNSLKYVEACGLLNKRNEHIYGGLDMGESCAVHLTLGYRSTFLPGGQVSGFEICLAVYDRGLTSLKRSTLIPPLCSISFARRASARCNPTTDDEEDTEEDSTPPTARRCVRRTLFTEENTQKEEDADFIPVVEQEQPAPQEQPAPQQAEETGEVVIPVDISTALKTTNFSSCTPRKRQQATNGNEVVRKRATGPRRMRF
# B9: shv (protein)
# chain: MQLIKCLVIIQLSLLLVEESFAGRDFYKILNVKKNANTNEVKKAYRRLAKELHPDKNKDDPDASTKFQDLGAAYEVLSNPDKRKTYDRCGEECLKKEGMMDHGGDPFSSFFGDFGFHFGGDGQQQDAPRGADIVMDLYVSLEELYSGNFVEIVRNKPVTKPASGTRKCNCRQEMVTRNLGPGRFQMIQQTVCDECPNVKLVNEERTLEIEVEQGMVDGQETRFVAEGEPHIDGEPGDLIVRVQQMPHPRFLRKNDDLYTNVTISLQDALVGFSMEIKHLDGHLVPVTREKVTWPGARIRKKGEGMPNFENNNLTGNLYITFDVEFPKKDLTEEDKEALKKILDQSSINRIYNGL
# B10: Dysb (protein)
# chain: MFGNLKKKLSSAIQEGLVISENLQQQYRQRVSSGNSGSSQASGITTPISPLGLNESLSSSRSSSLSLSAPFQLTDGVPSHLNVAAGCSLLAKYEDDWQQIHGANEKNAEKAAQIANQISGIQDQASHQHRIMSELNSSLAGIPTLIAQLQNSSQVLNSLEEMGKQLEIELEKLEDLREECELQEFILEQQFQLSRHKQKKLNELEQYRQQIAQKHQSKIKDQEQTLLKLQRERQAVFDDAFREDMEEYKQRGQLTKIQTTSNKLALEEVVLEANEVETKDALEQFLNG
# B11: l(2)34Fc (protein)
# chain: MFRLLVLAACLAISVHAYSDGAPKAACRDLTPQHGAKLQVTKPPYSISGPSHVRSDQKLTLTLGGDEFLGFMIQARDGQNRVVGQFQVVDSVHSQTLDCSGKDDTITHLSAQKGKPLTGITFDWIPPAGYKGNVKFMATVVQTGFVYWVGRVTKDIDVE
# B12: dre4 (protein)
# chain: MSSFVLDKEAFVRRVKRLYTEWRAPSIGHDDALRNLDCIMSIVGVEEDVMYSKSMALQLWLLGYELTDTISVFCSDAVYFLTSKKKIEFLKQTQNITEEGFPEINLLVRDRTDKDQGNFEKLIKALQNSKKGKRLGVFAKDAYPGEFSEAWKKSLTASKFEHVDISTIIAYLMCPKDESEINNIRKASLVSMDIFNKYLKDEIMDIIDSDRKVKHNKLSDGCEAAIGEKKYTSGLDPRLLDMAYPPIIQSGGAYSLKFSAVADKNPLHFGVIVCSLGARYKSYCSNISRTFLVNPTEAMQENYTFLVSVQEEILKLLVPGTKLCDVYEKTLDFVKKEKPSMVDNLPKSFGFAMGLEFRENSIVIGPKCQALLKKNMVFNLHVGISNLTNPEATDKEGKNYALFIGDTVLVGEQSPASVMTPSKKKIKNVGIFIKDDSDEEDVDDKKTAKEDQGTEILGRSKRNAVLESKLRNEINTEEKRKEHQRELAQQLNERAKDRLARQGNSKEVEKVRKNTVSYKSISQMPREPEVKELKLYVDKKYETVIMPVFGIQVPFHISTIKNISQSVEGEYTYLRINFFHPGATMGRNEGGLYPQPEATFVKEVTYRSSNVKEHGEVGAPSANLNNAFRLIKEVQKRFKTREAEEREKEDLVKQDTLILSQNKGNPKLKDLYIRPNIVTKRMTGSLEAHSNGFRYISVRGDKVDILYNNIKSAFFQPCDGEMIILLHFHLKYAIMFGKKKHVDVQFYTEVGEITTDLGKHQHMHDRDDLAAEQAERELRHKLKTAFKSFCEKVETMTKSVVEFDTPFRELGFPGAPFRSTVTLQPTSGSLVNLTEWPPFVITLDDVELVHFERVQFHLRNFDMIFVFKEYNKKVAMVNAIPMNMLDHVKEWLNSCDIRYSEGVQSLNWQKIMKTITDDPEGFFEQGGWTFLDPESGSEGENETAESEEDEAYNPTDAESDEESDEDSEYSEASEDSEESDEDLGSDEESGKDWSDLEREAAEEDRNHDYAADDKPRNGKFDSKKHGKSSKHSPSKSSKDKYNSRDKHHSSSSSGNKSSSKDKDRKRSRDDSRDNGHKSKKSRH
# B13: Gem2 (protein)
# chain: MQHEPEDQTFQLQALEICEPDSSFDPQKPPESGEEYLMHMFYERKRCPAVVTKRSSKIRNNTGNTTLEMLDNPELPPFKCLLPTPEWRDEQVKSFQAARSQVLVLRKELANNNYDQSGEPPLTSDQEKWKEFCRNQQPLLSTLLHLTQNDLELLLEMLSKWLQDPNTTVDLLHDVWLARWLYATLVCLHLPLEPHVFSTLRYIARTCIHLRNQLKEDEVQRAAPYNLLLTLTVQVFAQNDFKDYI
# B14: Zpr1 (protein)
# chain: MSTVSDPNSSNPPESAGNIRPEPIFREINAEQTDEIVEVESACMNCFETGVTRLLPTKIPFFREVVLMSFKCDHCGHINNEMQSASEIQKSGIRIELRVQSVADLNRRVVRSDNSSISIPEIELEIPVQSQKGEVTTVEGIIERTIAGLSQDQEKRRIDHPETAASIEKYIERLHRLKEVTTPFQVLLEDISGNSFIENPLAPAADPQLKTSYFTRSQQQNEQLGLYEQNHEEQHLLKPIAEDSWPIENLHGEVLQFPTNCPSCQAPCETNMKLTNIPHFKEVVIMATVCGACGHKTNEVKSGGGVEAQGVRFRVQIASREDLTRDVLKSETCSMSIPELDLEVGPHALCGRFTTVEGLLVAMRDQLDGTLFHDSADDATKQQMQRFLDTFEDVMNLKRVITLVLEDPAGNTYVQSLSDDDSEPDDKLTVERYDRSYEDNEDLGLNDMKTEGYEEKA
# How the values were obtained:
# Assay in all cases: MAPPIT interaction score (arbitrary units); higher = stronger binary interaction signal, active = hit call of the paper
# Sod3 = biological target: Sod3
# Sirt2 = conditions: MAPPIT configuration: N-N; pair source set: Finley_Y2H
# Six4 = conditions: MAPPIT configuration: N-N; pair source set: Lit-BS-16
# Su(var)2-10 = conditions: MAPPIT configuration: N-N; pair source set: DPIM
# SmydA-8 = conditions: MAPPIT configuration: N-N; pair source set: screen_2
# Snap29 = conditions: MAPPIT configuration: N-C; pair source set: Lit-BM-16
# Slh = conditions: MAPPIT configuration: N-N; pair source set: Finley_Y2H
# Snapin = conditions: MAPPIT configuration: N-N; pair source set: Lit-BM-16
# Sms = conditions: MAPPIT configuration: N-N; pair source set: Finley_Y2H
# Ssrp = conditions: MAPPIT configuration: N-C; pair source set: Lit-BM-16
# Smn = conditions: MAPPIT configuration: N-C; pair source set: Lit-BM-16
# Swt1 = conditions: MAPPIT configuration: N-N; pair source set: Finley_Y2H
# 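Further: HEK293T cells with Epo stimulation, STAT-responsive firefly luciferase reporter, fold induction versus unstimulated cells divided by the larger fold induction of two negative controls lacking either bait or prey.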
binder,measurement,setting,value
B1,MAPPIT interaction score,"Sod3; MAPPIT configuration: N-N, pair source set: Lit-BS-16",0.758
B2,MAPPIT interaction score,Sirt2,0.996
B3,MAPPIT interaction score,Six4,-0.185
B4,MAPPIT interaction score,Su(var)2-10,1.1
B5,MAPPIT interaction score,"Sod3; MAPPIT configuration: N-C, pair source set: screen_4",1.45
B6,MAPPIT interaction score,SmydA-8,-0.475
B7,MAPPIT interaction score,Snap29,3.12
B8,MAPPIT interaction score,Slh,-0.123
B9,MAPPIT interaction score,"Sod3; MAPPIT configuration: N-N, pair source set: Curagen_high_conf",0.367
B10,MAPPIT interaction score,Snapin,3.8 (active)
B11,MAPPIT interaction score,Sms,0.335
B12,MAPPIT interaction score,Ssrp,0.759
B13,MAPPIT interaction score,Smn,2.73
B14,MAPPIT interaction score,Swt1,-0.39
